Results from PubChem BioAssay (NCATS).
A number with no mark means an inactive call. Inconclusive results are not listed. Entries that show only a call come without a potency. Activity calls are given as the source filed them. Calls follow the shape of the dose curve; as a rule, active = well fitted curve in the direction sought with a large enough effect; inconclusive = small, poorly fitted or top-dose-only effect, or another doubt; inactive = no such curve, though single readings can be large; an effect the other way counts as inactive or inconclusive.

Legend:
[1] = molecular target: Glutathione peroxidase 1 (Homo sapiens) (UniProt P07203); test: Primary qHTS Assay for Inhibitors of Recombinant Selenoprotein Glutathione Peroxidase 1 (GPX1) (AID 1845191); also: nearly all actives have a fitted effect of over 65% in size
Chain of Glutathione peroxidase 1 (Homo sapiens) (P07203 whole entry, looked up): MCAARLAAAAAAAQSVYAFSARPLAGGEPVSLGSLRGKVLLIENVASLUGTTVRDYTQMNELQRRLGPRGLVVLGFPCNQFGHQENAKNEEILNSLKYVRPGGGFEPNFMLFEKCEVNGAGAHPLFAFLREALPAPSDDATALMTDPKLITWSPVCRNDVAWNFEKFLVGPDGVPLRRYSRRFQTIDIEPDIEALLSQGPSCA
How it was run: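 GR-coupled readout: NADPH consumption tracked by fluorescence, ex 340/em 450 nm, at t=0 and after 15 min at RT. Final mix 10 nM GPX1, 1 mM GSH, 0.5 mM CHP, 0.5 mM NADPH, 100 nM GR, 0.01% BSA, following 30 min enzyme–compound preincubation.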

[2] = molecular target: Phospholipid hydroperoxide glutathione peroxidase GPX4 (Homo sapiens) (UniProt P36969); test: Primary qHTS Assay for Inhibitors of Recombinant Selenoprotein Glutathione Peroxidase 4 (GPX4) (AID 1845192); also: nearly all actives have a fitted effect of over 65% in size; as to activity change, negative = inhibition: series mostly up to about 50 µM
Chain of Phospholipid hydroperoxide glutathione peroxidase GPX4 (Homo sapiens) (P36969 whole entry, looked up): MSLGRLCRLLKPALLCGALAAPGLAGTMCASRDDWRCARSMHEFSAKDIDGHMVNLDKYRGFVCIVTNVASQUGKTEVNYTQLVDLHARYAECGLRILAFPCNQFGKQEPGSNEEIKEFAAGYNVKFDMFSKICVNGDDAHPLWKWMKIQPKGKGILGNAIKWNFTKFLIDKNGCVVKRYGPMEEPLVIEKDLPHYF
How it was run: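 Steps: GPX4 plus compound, 30 min RT; add GR/GSH/NADPH master mix; start with cumene hydroperoxide; read 340/450 nm fluorescence at 0 and 15 min. Finals were 200 nM GPX4, 1 mM GSH, 0.5 mM CHP, 0.5 mM NADPH, 100 nM GR.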

[3] = molecular target: Luciferin 4-monooxygenase (Photinus pyralis) (UniProt P08659); test: Primary firefly luciferase (FLuc) qHTS assay for identification of artifact compounds. (AID 1845220); also: nearly all actives have a fitted effect of over 60% in size; as to activity change, negative = inhibition: series mostly up to about 54 µM
How it was run: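 Enzymatic FLuc inhibition assay: compounds pre-exposed to luciferin/ATP (10 uM each) for 15 min, then purified P. pyralis enzyme at 10 nM added. Read-out: luminescence at 5 min.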

[4] = Primary fluorescence-based thiol-reactive (MSTI) qHTS assay for identification of artifact compounds. (AID 1845221); also: nearly all actives have a fitted effect of over 65% in size; also: potency is read from the fitted curve at half-maximal effect;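 as to activity change, negative = thiol reactive: series mostly up to about 54 µM; thiol-reactive compounds lower the probe fluorescence signal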
How it was run: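 qHTS titration of compound; 4 uM MSTI, PBS pH 7.4, 2% DMSO; 1 h RT, dark; fluorescence 525/598 nm; normalized to Acetyl-MSTI and MSTI; 4-parameter Hill fit.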

[5] = system: Nanoluciferase (engineered Oplophorus gracilirostris luciferase); test: Primary Nanoluciferase (NLuc) qHTS assay for identification of artifact compounds. (AID 1845222);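 also: NLuc secreted into diluted conditioned medium of S16 cells; series mostly up to about 54 µM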
How it was run: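 S16 cell supernatant NLuc, 1:55; cpds qHTS; 15 min RT dark; Nano-Glo substrate 1:100, 5 min; luminescence; Hill fit of % inhibition.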

[6] = Primary redox qHTS assay for identification of artifact compounds. (AID 1845223); also: potency is read from the fitted curve at half-maximal effect
How it was run: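 Redox-cycling detection via DTT (250 uM final) oxidation coupled to Amplex Red (25 uM)/HRP (250 mU/mL) in HBSS. 15 min preincubation plus 30 min after DTT, room temperature. Ex/Em 525/598 nm; 4-parameter Hill fit against DMSO and 10 uM DA3003.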

| Compound | Potency [1] | Potency [2] | Potency [3] | Potency [4] | Potency [5] | Potency [6] | activity change, negative = inhibition [3] | activity change, negative = thiol reactive [4] | activity, negative = inhibition [5] | redox activity (% of DA3003) [6] |
| --- | --- | --- | --- | --- | --- | --- | --- | --- | --- | --- |
| CNS(=O)(=O)CC1CCC(N(C)c2ncnc3[nH]ccc23)CC1 (configuration not stated) | inactive | inactive | inactive | inactive | inactive | inactive |  |  |  |  |
| CS(=O)(=O)c1ccc([C@H](CC2CCCC2)C(=O)Nc2nccs2)cc1 | inactive | inactive | inactive | inactive | inactive | inactive |  |  |  |  |
| COc1ccc(CCC(=O)c2c(O)cc(O)cc2O[C@@H]2O[C@H](CO)[C@@H](O)[C@H](O)[C@H]2O)cc1 | inactive | inactive | inactive | 10.3 µM (active) | inactive | inactive |  |  |  |  |
| CNC(=O)c1ccccc1Nc1nc(Nc2ccc(N3CCNCC3)cc2)ncc1Cl | inactive | inactive | inactive | 3.36 µM (active) | inactive | inactive |  |  |  |  |
| COc1ccc(F)cc1-c1cc(NC(=O)[C@@H]2CCCNC2)ncc1Cl | inactive | inactive | inactive | inactive | inactive | inactive |  |  |  |  |
| CCC(COC)n1nnc2c(Nc3ccc(OC)cc3C)nc(C)cc21 (configuration not stated) | inactive | inactive | inactive | inactive | inactive | inactive |  |  |  |  |
| C/C=C1\[C@H](O[C@@H]2O[C@H](CO)[C@@H](O)[C@H](O)[C@H]2O)OC=C(C(=O)OC)[C@H]1CC(=O)OC[C@H]1O[C@@H](OCCc2ccc(O)cc2)[C@H](O)[C@@H](O)[C@@H]1O | inactive | inactive | inactive | 2.24 µM (active) | inactive | inactive |  |  |  |  |
| COc1cc(O)c([C@@H](CC(=O)N2CC(C)CC(C)C2)c2ccc3c(c2)OCO3)c(OC)c1 (some centres not stated) | inactive | inactive | inactive | inactive | inactive | inactive |  |  |  |  |
| CC(C)=C/C=C\[C@H](C)[C@H]1CC[C@]2(C)C[C@@H]3C(C)=CC(=O)C3/C(CO)=C\C[C@@H]12 (some centres not stated) | inactive | inactive | inactive | inactive | inactive | inactive |  |  |  |  |
| COc1cccc(-c2cc(NCc3ccc4c(c3)OCO4)nc(N)n2)c1 | inactive | inactive | inactive | inactive | inactive | inactive |  |  |  |  |
| COCC1OC(OC(C)(C)C2CCC3(C)C=C(C4CCC5C4(C)CC(O)C4OC(C(C)(C)OC6OC(CO)C(O)C(O)C6NC(C)=O)CCC45C)CCC3O2)C(NC(C)=O)C(O)C1O (configuration not stated) | inactive | inactive |  |  |  |  | 0.545% [at 11.6 µM] | 5.19% [at 11.5 µM] | -0.592% [at 11.6 µM] | 3.42% [at 11.5 µM] |
| CC(C)c1cc2c(c(O)c1O)[C@@]13CCCC(C)(C)[C@@H]1[C@H](OC3=O)C2=O | inactive | inactive | inactive | 2.33 µM (active) | inactive | 16.5 µM (active) |  |  |  |  |
| O=C(CCCCN1CCOCC1)Nc1ccc(-c2cccnc2)cc1 | inactive | inactive | inactive | inactive | inactive | inactive |  |  |  |  |
| C=C(C)C1CC[C@]2(C(=O)O)CC[C@]3(C(=O)O)[C@H](CCC4[C@@]5(C)CC[C@H](O)C(C)(C)C5CC[C@]43C)C12 (some centres not stated) | inactive | inactive | inactive | inactive | inactive | inactive |  |  |  |  |
| C[C@@H]1CN(Cc2ccccc2)C[C@H]1c1nc2c(cnn2C2CCOCC2)c(=O)[nH]1 | inactive | inactive | inactive | inactive | inactive | inactive |  |  |  |  |
| C=C1C(=O)O[C@@H]2[C@H]1CCC(C)=C1CCC(=O)O[C@]12C | inactive | inactive | inactive | 18.9 µM (active) | inactive | inactive |  |  |  |  |
| CC12CCC(=O)C=C1C(O)CC1C2C(O)CC2(C)C1CC[C@]2(O)C(=O)CO (some centres not stated) | inactive | inactive |  |  |  |  | 2.02% [at 11.6 µM] | -1.91% [at 11.5 µM] | 4.05% [at 11.6 µM] | -2.06% [at 11.5 µM] |
| Cn1ncnc1COc1nn2c(-c3cc(F)ccc3F)nnc2cc1C(C)(C)C | inactive | inactive | inactive | inactive | inactive | inactive |  |  |  |  |
| CC(=O)c1ccc(O[C@@H]2O[C@H](CO)[C@@H](O)[C@H](O)[C@H]2O)cc1 | inactive | inactive | inactive | inactive | inactive | inactive |  |  |  |  |
| C[C@@H]1C(=O)O[C@H](C)[C@H]1CC(=O)[C@](C)(O)[C@H]1CC[C@@]2(O)C3=CC(=O)[C@@H]4C[C@@H](O)[C@@H](O)C[C@]4(C)C3CC[C@]12C (some centres not stated) | inactive | inactive | inactive | inactive | inactive | inactive |  |  |  |  |
| CCCCC1CCN(CCCC(=O)c2ccccc2C)CC1 | inactive | inactive | inactive | inactive | inactive | inactive |  |  |  |  |
| C[C@H]1CC(=O)Nc2cccc(-c3cnn(C(C)(C)C)c3)c2N1 | inactive | inactive | inactive | inactive | inactive | inactive |  |  |  |  |
